High-throughput results as filed in PubChem.
Most compounds without a hit are left out; they make up all but 1.9% or so of the library.
eIF4H inh: inhibitors of RNA binding by human eIF4H; Q15056; eIF4H fluorescence polarization binding assay; inhibition, % at 35 µM; hit rate 0.94% among 290,000; AID 2012;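 note: calls also rest on retests at 20 µM and on dose response follow-up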
PABP FP inh: blocks human PABP binding to poly(A) RNA | fluorescence polarization | hit rate 1% among 290,000 | inhibition, % at 35 µM;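 note: calls also rest on retests at 20 µM and on dose response follow-up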
GRK2 inh: human GRK2 inhibition via aptamer displacement; AID 488847; P25098; bead flow cytometry, FAM-aptamer displacement from GRK2; inhibition of aptamer binding, % at 10 µM; hit rate 0.59% among 330,000;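 active = inhibition of aptamer binding above 40%, roughly 3 SD of noise, on plates passing a quality check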;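 note: median bead fluorescence of bound FAM aptamer so fluorescent compounds give negative values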
Target sequence (P25098 whole entry, looked up): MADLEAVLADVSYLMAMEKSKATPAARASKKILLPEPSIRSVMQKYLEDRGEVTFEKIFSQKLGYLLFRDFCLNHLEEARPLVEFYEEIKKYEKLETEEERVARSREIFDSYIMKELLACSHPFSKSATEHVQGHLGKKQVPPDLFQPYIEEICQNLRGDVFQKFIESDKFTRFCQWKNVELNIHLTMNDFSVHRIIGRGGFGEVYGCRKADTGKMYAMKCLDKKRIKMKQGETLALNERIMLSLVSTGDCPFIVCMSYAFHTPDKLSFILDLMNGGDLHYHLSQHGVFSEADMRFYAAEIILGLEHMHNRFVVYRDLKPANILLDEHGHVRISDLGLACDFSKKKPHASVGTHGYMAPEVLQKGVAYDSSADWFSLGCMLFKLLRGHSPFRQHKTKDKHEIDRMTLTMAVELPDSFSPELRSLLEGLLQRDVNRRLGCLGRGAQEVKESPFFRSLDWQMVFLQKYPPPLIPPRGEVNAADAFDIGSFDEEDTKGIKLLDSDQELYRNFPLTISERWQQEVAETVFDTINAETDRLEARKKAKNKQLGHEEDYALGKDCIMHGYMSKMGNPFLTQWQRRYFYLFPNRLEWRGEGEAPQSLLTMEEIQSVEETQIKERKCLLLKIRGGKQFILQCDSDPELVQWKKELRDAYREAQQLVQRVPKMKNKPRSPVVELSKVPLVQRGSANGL
MLLE-PAM2 inh: blocks PAM2 peptide binding to the PABP1 MLLE domain; P11940; inhibition, % at 20 µM; AID 588489; GST-MLLE / FITC-PAM2 fluorescence polarization; hit rate 0.36% among 360,000; in the data active = inhibition above about 35%, passing the limit was not always enough
PERK inh: human PERK inhibition, primary cell-based screen. inhibition, % at 5.6 µM. CHO PERK-DD fusion, SEAP luminescence translation reporter. AID 1416. hit rate 0.17% among 220,000;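 active = inhibition above the mean inhibition of all tested compounds plus 3 SD, set separately per screening campaign, cut at about 2.9% in these data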;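 note: PERK kinase domain activated by AP20187 dimerizer at 100 nM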
GRK2 inh confirm: human GRK2 inhibition confirmation, cherry pick 1. shares compounds with GRK2 inh. bead-bound GRK2, FAM-aptamer displacement, flow cytometry. aptamer displacement, % at 10 µM. hit rate 4% among 2,000;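 active = aptamer displacement above 40%, near three times the noise of non-fluorescent compounds, on plates passing quality checks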;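 note: negative values mostly reflect intrinsic compound fluorescence rather than true enhancement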
FAM quench CP1: quenches fluorescent RNA aptamer, GRK2 hit artifact; shares compounds with GRK2 inh; Carboxyfluorescein RNA aptamer on beads, flow cytometry quenching; hits give low values; fluorescence response (% of DMSO), % at 10 µM; 2,000 tested, under 10 active; AID 504580;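 active = compounds that quench the bead-bound fluorescent RNA probe, cutting fluorescence to under half of the solvent control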;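 note: counterscreen run without GRK2 so only probe quenching by compound is measured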
GRK2 confirm 2: confirmation of human GRK2 inhibitors binding RNA aptamer site. bead-bound GRK2, FAM-aptamer displacement, flow cytometry. shares compounds with GRK2 inh. inhibition of aptamer binding, % at 10 µM. AID 504782. 360 tested, under 10 active;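 active = inhibition of aptamer binding above 40%, about triple the noise seen with nonglowing compounds, on plates passing quality control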;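 note: negative values mostly come from compounds that fluoresce themselves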
FAM quench SP: counter-screen for GRK2 binding hits: quenchers of fluorescent RNA aptamer | fluorescence response vs DMSO, % at 10 µM | AID 588494 | shares compounds with GRK2 inh | carboxyfluorescein RNA aptamer beads, flow cytometry quenching; hits give low values | 360 tested, under 10 active;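 active = response vs DMSO under 50%, meaning signal dropped by over half, treated as fluorescence quencher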;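 note: labelled aptamer on streptavidin beads without GRK2 as a quench counter-screen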
Each line names hits and unclear results; the compound was inactive in the other large screens (follow-up assays come after a bar, where shown). Unless noted, the rule behind the calls is not given here.

O=c1cc(O)c2sc(Nc3ccc(F)c(Cl)c3)nc2[nH]1	none
COCCCNC(=O)NC(=O)c1ccccc1	GRK2 inh 76 | GRK2 confirm 2 inactive | FAM quench SP inactive
CCOC(=O)c1ccccc1NC(=O)c1ccc2nc[nH]c2c1	none (no result: PERK inh)
CN1CC=C2C(C#N)=C(N)C(C#N)(C#N)C(c3ccsc3)C2C1 (stereo not drawn)	eIF4H inh inconclusive, PABP FP inh inconclusive
Cc1nc(NC(=O)COC(=O)C2=NNC(=O)CC2)c(Cl)cc1Cl	GRK2 inh 55 | GRK2 inh confirm inactive | FAM quench CP1 inactive
Cc1ccc(NC(=O)CN(C)CC(=O)Nc2ccc(N3CCOCC3)cc2)c(C)c1	none | GRK2 inh confirm inactive | FAM quench CP1 inactive
COc1ccc(C2=NO[C@@H]3C(=O)N(c4ccc(C)cc4C)C(=O)[C@H]23)cc1OC	none | GRK2 confirm 2 inactive | FAM quench SP inactive
O=C(CNc1ccccc1F)Nc1cc(S(=O)(=O)N2CCCCC2)ccc1Cl	GRK2 inh 52 (no result: eIF4H inh, PABP FP inh, PERK inh) | GRK2 inh confirm inactive | FAM quench CP1 inactive
O=C(CCCCC(=O)NNC(=O)COc1ccccc1)NNC(=O)COc1ccccc1	none (no result: PERK inh)
O=C(Nc1cccc(Cn2cccn2)c1)c1cc2c(s1)CCCC2	GRK2 inh 94 | GRK2 inh confirm inactive | FAM quench CP1 inactive
Cc1c(NC(=O)c2n[nH]c(=O)c3ccccc23)c(=O)n(-c2ccccc2)n1C	GRK2 inh 81.0 | GRK2 inh confirm inactive | FAM quench CP1 inactive
C=CCn1c[n+](CC(=O)c2ccc(Br)s2)c2ccccc21	GRK2 inh 57 | GRK2 inh confirm inactive | FAM quench CP1 inactive
CCc1ccc2nc3c(c(C(=O)O)c2c1)CCC3	none | GRK2 confirm 2 inactive | FAM quench SP inactive
Cc1cc(C(=O)N2CCc3ccccc32)c2cc(F)ccc2n1	GRK2 inh 76 | GRK2 inh confirm inactive | FAM quench CP1 inactive
CN(CC(=O)Nc1ccc(N2CCOCC2)cc1)CC(=O)Nc1ccccc1C#N	none | GRK2 inh confirm inactive | FAM quench CP1 inactive
Cc1ccc(CNC(=O)CCS(=O)(=O)c2ccc3c(c2)NC(=O)C(C)S3)cc1 (stereo not drawn)	none (no result: PERK inh) | GRK2 confirm 2 inactive | FAM quench SP inactive
Cc1cc(C(=O)Nc2nncs2)oc1C	GRK2 inh 90 (no result: PERK inh) | GRK2 inh confirm inactive | FAM quench CP1 inactive
CCOC(=O)c1c(NC(=O)CSc2nc3ccccc3o2)sc(C(C)=O)c1C	GRK2 inh 51.0 | GRK2 inh confirm inactive | FAM quench CP1 inactive
O=C1C2CCCN2C(=O)N1CCCCN1CCN(c2cccc(Cl)c2)CC1 (stereo not drawn)	GRK2 inh 100 | GRK2 confirm 2 inactive | FAM quench SP inactive
OCCCNc1ncnc2c1ncn2[C@H]1CN(Cc2ccc(Cl)cc2)C[C@@H](CO)O1	none (no result: eIF4H inh, PABP FP inh, GRK2 inh, PERK inh)
CCOC(=O)N1CCC(N2C(=O)c3ccccc3C2Nc2ccc(S(=O)(=O)N(CC)CC)cc2)CC1 (stereo not drawn)	none
CC(C)Oc1cccc(C(=O)C2CCCN(Cc3cnc(N4CCOCC4)s3)C2)c1 (stereo not drawn)	GRK2 inh 53 | GRK2 inh confirm inactive | FAM quench CP1 inactive
COc1ccccc1N1CCN(C(=O)c2ccc(S(=O)(=O)N3CCCCCC3)cc2)CC1	none | GRK2 inh confirm inactive | FAM quench CP1 inactive
Cc1noc(C)c1COc1ccc(C(=O)NNC(=O)c2ccccc2)cc1	GRK2 inh 100.0 (no result: eIF4H inh, PABP FP inh, PERK inh) | GRK2 inh confirm inactive | FAM quench CP1 inactive
O=C(O)c1ccc(O)c(O)c1	none
COc1cc(/C=N/Nc2nc3ccccc3s2)cc([N+](=O)[O-])c1O	GRK2 inh 68.0 | GRK2 inh confirm inactive | FAM quench CP1 inactive
